DT40 TDP1 no CPT – qHTS for Inhibitors of human tyrosyl-DNA phosphodiesterase 1 (TDP1): qHTS in cells in absence of CPT; DT40 Tdp1-/- hTDP1 cells, no CPT, ATP luminescence, 48 h; Potency, µM (series often up to 46.2 µM), for inactives: at the highest dose activity change, negative = growth inhibition, most hits filed as inhibitors; actives 15% (n = 420,000); AID 686978, 2013; also: nearly all actives have a fitted effect of over 55% in size
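Stably hTDP1-transfected Tdp1-null chicken DT40 cells were treated with library compounds minus camptothecin and grown for at least 48 hr at 37 °C, after which cellular ATP was quantified by luminescence.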
TDP1 cell CPT – growth inhibition of DT40 Tdp1-/-;hTDP1 cells with camptothecin (screen for TDP1 inhibitors) | chicken DT40 Tdp1-/-;hTDP1 cells + 20 nM CPT, ATP luminescence, 48 h | Potency, µM (highest dose often 46.2 µM), inactives show at the top dose activity change, negative = growth inhibition, hits mostly inhibitors | actives 12% (n = 420,000); also: nearly all actives have a fitted effect of over 55% in size
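Chicken DT40 Tdp1-/- cells stably complemented with human TDP1 were seeded at 400 cells/well in medium containing 20 nM camptothecin, exposed to pin-transferred compounds, and grown at 37 °C for at least 48 hr. Viability was read as ATP luminescence.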
TDP1 inh – blocks human tyrosyl-DNA phosphodiesterase 1; Potency, µM (series often up to 130 µM), without a hit: at the highest dose activity change, negative = inhibition, most hits filed as inhibitors; recombinant TDP1, AlphaScreen DNA substrate cleavage; actives 0.28% (n = 350,000); also: nearly all actives have a fitted effect of over 40% in size
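Tdp1 1 nM final; 15 min RT w/ cpd; substrate 15 nM, 5 min; beads 10 ug/ml, 10 min; AlphaScreen read. Neg ctrl: no enzyme.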
RORg inh – ROR gamma (mouse) transcription inhibition; P51450; Drosophila S2 Gal4-RORgamma UAS-luciferase reporter, 20 h; Potency, µM (top dose mostly 53.6 µM), for inactives: at the top dose activity change, negative = inhibition, actives largely listed as inhibitors; actives 5.4% (n = 310,000); AID 2551; also: nearly all actives have a fitted effect of over 60% in size
Target sequence (P51450 whole entry, looked up, the tested form may be a part): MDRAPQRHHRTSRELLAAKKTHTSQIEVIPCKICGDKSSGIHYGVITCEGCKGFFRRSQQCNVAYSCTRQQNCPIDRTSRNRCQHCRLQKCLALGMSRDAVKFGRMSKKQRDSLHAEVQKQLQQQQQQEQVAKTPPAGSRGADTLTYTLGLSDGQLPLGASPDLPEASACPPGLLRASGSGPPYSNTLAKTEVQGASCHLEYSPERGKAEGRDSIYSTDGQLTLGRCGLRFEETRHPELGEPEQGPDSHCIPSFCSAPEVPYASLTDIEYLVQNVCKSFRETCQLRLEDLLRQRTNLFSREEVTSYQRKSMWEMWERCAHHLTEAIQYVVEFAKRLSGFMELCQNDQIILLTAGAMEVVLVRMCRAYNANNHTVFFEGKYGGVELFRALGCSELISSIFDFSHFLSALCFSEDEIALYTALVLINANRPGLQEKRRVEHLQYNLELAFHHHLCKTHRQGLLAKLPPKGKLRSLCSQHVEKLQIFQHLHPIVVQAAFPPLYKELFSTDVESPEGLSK
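ROR gamma transcriptional activity was tracked as Gal4-UAS luciferase output in stably transfected Drosophila Schneider cells, with compound added 1 hr before 700 uM copper sulfate induction and a 20 hr ambient-temperature incubation.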
Gal4-VP16 FLuc – counter-screen for ROR gamma inhibitors: Gal4-VP16 reporter. Drosophila S2 Gal4-VP16 UAS-luciferase, luminescence, 20 h. Potency, µM (highest dose often 53.6 µM), for inactives: at the highest dose activity, negative = inhibition, actives largely listed as inhibitors. actives 3.5% (n = 310,000). AID 2546;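 also: Gal4-VP16 expression switched on by copper sulfate through the metallothionein promoter; nearly all actives have a fitted effect of over 50% in size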
Numbers without * were called inactive; ? = inconclusive; / = no result given; [ ] = another dose, or the depositor's remark. An excerpt weighted towards active compounds, which were near 19% of everything screened. Calls follow the shape of the dose curve; as a rule, active = well fitted curve in the direction sought with a large enough effect; inconclusive = small, poorly fitted or top-dose-only effect, or another doubt; inactive = no such curve, though single readings can be large; an effect the other way counts as inactive or inconclusive. % is scaled to controls: 0 for no effect and ±100 for the full control effect; potency is read from the fitted curve at half-maximal effect.

SMILES | DT40 TDP1 no CPT | TDP1 cell CPT | TDP1 inh | RORg inh | Gal4-VP16 FLuc
C[C@@H]1CN([C@@H](C)CO)C(=O)c2cccc(NS(=O)(=O)c3cccs3)c2O[C@H]1CN(C)Cc1ccc(C(F)(F)F)cc1 | ? | 16µM* | 3% | / | /
CCOc1ccc(NCc2cccn2-c2nnc(N3CCC(C(=O)NCCCN4CCCCC4)CC3)s2)cc1 | 23µM* | ? | 10% | -22% | ?
CC(C)C[C@H](NC(=O)c1nc[nH]c1C(=O)N[C@@H](CCCCN)C(=O)OC(C)(C)C)C(=O)OC(C)(C)C | ? | ? | 0% | / | /
O=C(NNc1nc(Nc2ccccc2)nc(N2CCOCC2)n1)Nc1ccc(Cl)cc1 | ? | 21µM* | 2% | 1.8µM* | 5.6µM*
COc1cccc(CNC(=O)c2c(C)nn(-c3ccccc3)c2C)c1 | ? | 16% | -2% | 31% | -7%
Cc1nn(Cc2ccccc2Cl)c(C)c1NC(=O)c1noc(C(C)C)c1[N+](=O)[O-] | 0% | -7% | 3% | 27% | 11%
O=C(COC(=O)C(Cc1ccccc1)NC(=O)c1ccccc1)c1ccccc1 (centres undefined) | 1% | 4% | 2% | -5% | -11%
COc1ccc(N2Cc3cccc(C(=O)N4CCOCC4)c3C2=O)cc1 | 1% | 3% | 2% | -4% | 2%
CC1(C)CC2(CC(c3ccccc3F)c3ccc(O)c(O)c3O2)NC(=S)N1 (centres undefined) | 23µM* | ? | 10% | -14% | 4%
COC1=C(Br)C(=O)c2ncccc2C1=O | 0.58µM* | 0.52µM* | / | / | /
COc1ccc(OC)c(-c2cc(C(=O)Nc3cc(C)on3)no2)c1 | -3% | -19% | 2% | -1% | -17%
COc1ccc(NS(=O)(=O)c2cccc(C(=O)NN=C(C)c3ccco3)c2)cc1 | ? | -7% | 2% | / | /
CCC1(CC)Cc2ccccc2-c2nc(-c3ccccc3)oc(=O)c21 | 16µM* | ? | -2% | 0% | -7%
CC(C)c1nc(-c2ccccc2)c(-c2ccccc2)[nH]1 | 21µM* | ? | 7% | 22% | -16%
O=C(N/N=C/c1ccccc1O)c1ccc2c(c1)OCO2 | 4.1µM* | 5.2µM* | / | 0.56µM* | 1.8µM*
COc1ccc(-c2ccc(NS(=O)(=O)c3cccc([N+](=O)[O-])c3)cc2)nn1 | ? | ? | 4% | 26% | -1%
CC(=O)Nc1nonc1C(=O)N1CCC(C)CC1 | -20% | ? | 7% | 1% | 1%
Cc1nc(N)sc1-c1csc(Nc2ncccn2)n1 | 18µM* | 16µM* | 89µM* | 6.3µM* | ?
C[C@@H](C(=O)NCc1ccccn1)[C@H]1C[C@]1(C)[C@H](NC(=O)OCc1ccccc1)c1ccccc1 | 16µM* | 23µM* | 3% | 24% | -15%
COC(=O)c1[nH]c2cc(OC)ccc2c1NC(=O)CCN1CCN(Cc2ccc3c(c2)OCO3)CC1 | ? | -25% | 5% | 14% | -13%
CCN1CCCc2cc(CN(CCN3CCOCC3)C(=S)Nc3ccc(OC)c(OC)c3)ccc21 | 19% | -3% | 8% | -1% | -1%[10 µM]
CCOC(=O)N1CCN(Cc2ccc3c(c2)CN(C(=O)c2cc(-c4ccccc4)no2)CCO3)CC1 | 23µM* | ? | / | / | /
O=C(Nc1cccc(-c2nc3ncccc3o2)c1)c1ccc2c(c1)OCO2 | -7% | 6% | / | / | /
Cc1ccc(-c2nc(-c3ccncc3)no2)cc1Cl | -4% | 7% | / | -25% | -2%
COc1ccccc1N1C(=O)[C@@H]2[C@H](C1=O)[C@H](C(=O)c1ccc(OC(C)=O)cc1)N1N=CC=C[C@@H]21 | -11% | -8% | ? | -14% | 6%
SMILES | DT40 TDP1 no CPT | TDP1 cell CPT | TDP1 inh | RORg inh | Gal4-VP16 FLuc
Cc1ccc(NC(=O)c2oc3c(c2C)C(=O)CC(C)(C)C3)cc1 | -5% | -11% | 3% | 11% | 4%
COc1ccc(S(=O)(=O)N(C)CC(=O)Nc2cccc(C(C)=O)c2)cc1Cl | 13µM* | 13µM* | 2% | 2% | 10%
CCC(C)NC(=S)N1CCN(Cc2ccccc2)CC1 (centres undefined) | -10% | -9% | 3% | 27% | ?
C=CCNc1nc(Nc2ccc(OC)cc2OC)nc(OCC)n1 | ? | 16µM* | 4% | -15% | -8%
CC(C)NC(=O)c1ccccc1NC(=O)C(C)Oc1ccccc1 (centres undefined) | -1% | -27% | 2% | -1% | -1%
O=C(C[C@H]1C[C@@H]2c3cc(NS(=O)(=O)c4ccccc4)ccc3O[C@@H]2[C@H](CO)O1)NC1CCCC1 | -26% | -28% | / | / | /
CCCCn1nnnc1C(c1cc2ccccc2o1)N(C)CCc1ccccc1 (centres undefined) | 21µM* | ? | / | / | /
CCCN(CC1CC1)C(=O)Nc1ccccc1C | 7% | 0% | 2% | 3% | 2%
Cc1onc(-c2ccccc2)c1C(=O)NC(=S)NNC(=O)c1ccc(O)cc1O | 4.6µM* | 4.1µM* | 8% | ? | -1%
O=c1[nH]c(=O)n([C@H]2C[C@@H](O)[C@@H](CO)O2)cc1F | 1.6µM* | 5µM* | / | / | /
O=C(c1ccc(F)cc1)N1CCC(C(=O)N2CCN(Cc3ccc4c(c3)OCO4)CC2)CC1 | -2% | 2% | / | / | /
COc1ccc(CN(C2CCCCC2C)S(=O)(=O)c2ccc(S(=O)(=O)N(C)C)cc2)cc1OC (centres undefined) | 21µM* | 16µM* | -3% | 13% | -6%
CC1(C)CC2(C)OCCN2C(=S)N1 (centres undefined) | 14% | 15% | / | ? | -9%
CCOCCCn1c(SCC(=O)NC2CCCC2)nc2ccccc2c1=O | ? | ? | 1% | -14% | -6%
CC1=C(C(=O)N(C(C)C)C(C)C)CC(CC(=O)NC2CC2)C(=O)N1CCC1=CCCCC1 (centres undefined) | ? | 16µM* | / | / | /
CCCCc1c(O)nc(SCC(=O)c2ccccc2)n(-c2ccccc2OC)c1=O | 8.2µM* | -9% | 5% | 20% | -2%
CCN(Cc1ccccc1)S(=O)(=O)c1cc(C(=O)NC2CCCCCC2)ccc1OC | ? | 23µM* | 5% | 5% | -15%
CC(C)CCn1c(SCc2ccc(Cl)cc2)nc2c1c(=O)[nH]c(=O)n2C | 18µM* | 16µM* | 0% | 25% | -12%
CCOC(=O)c1ccc(NC(=O)CCCc2nc(-c3cc(OC)c(OC)c(OC)c3)no2)cc1 | ? | ? | 6% | / | /
COCCn1c(C)cc(C(=O)COC(=O)c2n[nH]c3ccccc23)c1C | 23µM* | -29% | 1% | ? | ?
Cc1ccccc1CSc1ncc(CO)n1Cc1ccc(F)cc1 | ? | 18µM* | 8% | / | /
